Test results published in PubChem BioAssay AID1508602 (The Scripps Research Institute Molecular Screening Center, 2020).
The whole screen tested about 650,000 compounds, of which about 6,800 (1%) were called active. The full list was thinned out, with actives kept by preference. A number with no mark means an inactive call. Rule as the data show it: active = activation above about 4.9%; inactive = the rest.

Each compound was assayed against G-protein coupled receptor 151 (Homo sapiens) (UniProt Q8TDV0) (assay: activates the human receptor GPR151, primary screen, cell-based, PathHunter beta-arrestin, luminescence (AID 1508602;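 also: 0% = median of compound wells and 100% = cells with positive control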)). Conditions: PathHunter beta-arrestin GPR151 cells, at 11.2 µM, hits give high values.
Sequence of G-protein coupled receptor 151 (Homo sapiens) (Q8TDV0 whole entry, looked up): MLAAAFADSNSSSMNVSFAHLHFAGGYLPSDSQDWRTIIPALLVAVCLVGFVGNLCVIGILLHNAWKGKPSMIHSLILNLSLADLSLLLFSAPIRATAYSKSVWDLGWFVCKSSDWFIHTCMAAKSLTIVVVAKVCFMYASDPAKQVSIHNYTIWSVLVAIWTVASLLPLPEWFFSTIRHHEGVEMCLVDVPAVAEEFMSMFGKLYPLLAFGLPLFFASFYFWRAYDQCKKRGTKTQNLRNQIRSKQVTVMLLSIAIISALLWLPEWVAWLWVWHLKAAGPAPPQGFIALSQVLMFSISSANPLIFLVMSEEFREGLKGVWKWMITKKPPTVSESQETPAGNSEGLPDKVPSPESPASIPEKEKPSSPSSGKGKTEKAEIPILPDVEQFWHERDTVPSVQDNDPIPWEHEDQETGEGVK

Row | SMILES | activation
1 | Cc1ccccc1CC1(CO)CCCN(C(=O)CN(C)Cc2ccncc2)C1 (stereo unspecified) | 0.125%
2 | CCC(C)NC(=O)c1sc2nc(C)nc(N3CCCCC3)c2c1C (stereo unspecified) | 2.24%
3 | COc1cc(CN2CCN(CC3CCCCC3)C(CCO)C2)ccc1O (stereo unspecified) | -0.725%
4 | Cc1ccccc1-n1c(SCC#N)nc2c(sc(=S)n2-c2ccccc2C)c1=O | -0.0279%
5 | Cc1ccc(NC(=O)C2CCCN(S(=O)(=O)c3ccc4c(c3)oc(=O)n4C)C2)cc1C (stereo unspecified) | -0.645%
6 | COc1cccc(OC(=O)c2ccc(F)cc2[N+](=O)[O-])c1 | -5.87%
7 | CCC1=C(C)c2cc3nc(C(=O)OCc4ccccc4)c(C)c-3c(C)n2C1C (stereo unspecified) | 5.68% (active)
8 | COc1ccc(COC(=O)NNC(=O)c2cccc(Cl)c2)cc1 | 6.17% (active)
9 | CCn1c(NCc2ccccc2OC)nc2ccccc21 | -0.109%
10 | Cc1ccc(N2NC3(CCCCC3)NC2=S)cc1C | 1.89%
11 | CCOC(=O)c1c(NC(=O)Cc2ccc([N+](=O)[O-])cc2)sc(C)c1C | -0.865%
12 | COc1ccccc1C1C(C(N)=O)=C(C)Nc2nc(CCCO)nn21 (stereo unspecified) | 7.86% (active)
13 | COc1ccccc1Nc1nc(-c2ccc(Br)cc2)cs1 | -0.402%
14 | Cc1ccc(NC(=O)c2c[nH]c(=O)[nH]c2=O)cc1S(=O)(=O)N1CCCCC1 | -0.749%
15 | COc1cccc(C=O)c1OC(=O)c1ccc(Cl)c([N+](=O)[O-])c1 | 1.65%
16 | O=C(Cn1c(=O)n(Cc2ccccc2)c(=O)c2ccccc21)c1ccccc1 | 5.03% (active)
17 | Nc1nc(NC(=O)/C=C/c2ccc(Cl)cc2)nn1-c1ccccc1 | 0.321%
18 | Nc1c([N+](=O)[O-])cc(Br)c2nsnc12 | 0.283%
19 | CCOC(=O)c1oc2ccc(Br)cc2c1C | 1.27%
20 | CCOC(=O)c1c(-c2ccc(C)cc2)csc1NC(=O)CNCCCO | 0.601%
21 | Cc1cccc2cnn(CC(=O)N3CCc4ccccc4C3)c12 | -2%
22 | C/C=C/C=C/C(=O)N1C(=O)C(=O)c2ccccc21 | -4.81%
23 | O=C(Nc1cccc(N2CCC(NCC3COc4ccccc4O3)CC2)c1)c1cccnc1 (stereo unspecified) | 0.419%
24 | CCN1CCN(c2cc(Nc3cccc(OC)c3)c3c4c(onc24)-c2ccccc2C3=O)CC1 | -1.99%

Row | SMILES | activation
25 | COCc1cc(C)c(C#N)c(N(C)C)n1 | 0.894%
26 | COc1ccc(OCC(=O)NCC(F)(F)F)c([N+](=O)[O-])c1 | 1.07%
27 | CCOC(=O)c1sc(NC(=O)CSc2ncccn2)c(C#N)c1C | 4.97% (active)
28 | O=C(CCc1nnc(Cc2cccc(C(F)(F)F)c2)o1)N1CCSCC1 | -0.806%
29 | COc1cccc(N2C(=O)NC(=O)/C(=C/c3ccc(OC)c(O)c3)C2=O)c1 | 4.48%
30 | c1ccc(-c2ccccc2OCCNCCN2CCOCC2)cc1 | -0.471%
31 | Cc1ccc(N2C(=O)CC(NCCN3CCOCC3)C2=O)cc1 (stereo unspecified) | 14% (active)
32 | Cn1c2ccccc2c2nnc(SCC(=O)Nc3ccc(NC(=O)C4CC4)cc3)nc21 | 7.08% (active)
33 | COc1ccc(CNC2CCCN(c3nc(C)c4ccc(C)cc4n3)CC2)cc1OC (stereo unspecified) | -0.801%
34 | Cc1ccccc1Cn1cc(SCC(=O)N2CCCC2)c2ccccc21 | -1.67%
35 | Cc1ccnc(NC(=O)Nc2sc3nc4n(c(=O)c3c2C)CCC(C)CC4)c1 (stereo unspecified) | 0.22%
36 | CCC(=O)NC(c1nnc2n1CCN(Cc1ccc3cccnc3c1)CC2)C(C)C (stereo unspecified) | 0.149%
37 | CCc1ccc(NC(=O)CN2C(=O)CSC(C)C2=O)cc1 (stereo unspecified) | -0.109%
38 | COc1ccc(CCN(C(C)=O)C2CC(=O)N(c3ccc(Cl)cc3)C2=O)cc1 (stereo unspecified) | 2.31%
39 | CCC(C)C(=O)NCc1nnc2n1CCN(C(=O)c1sc(C)nc1C)CC2 (stereo unspecified) | -0.99%
40 | CC12CCC(C(=O)Nc3c(Cl)cccc3Cl)(CC1=O)C2(C)C (stereo unspecified) | -0.214%
41 | CCOc1ccc(N2C(=O)C3C4c5ccccc5C(C(C)O)(c5ccccc54)C3C2=O)cc1 (stereo unspecified) | 4.96% (active)
42 | O=C(NCCOc1ccccc1)c1cnc(Nc2cccnc2)s1 | 0.0811%
43 | Cc1cnc(CN(C)C(=O)CC2(c3ccccc3C)CC(=O)N(CCN(C)C)C2=O)[nH]1 (stereo unspecified) | 1.18%
44 | CCOc1ccccc1-c1cc(C(=O)N2CCOCC2)c2ccccc2n1 | 13.1% (active)
45 | O=C(Nc1ccccc1)c1cnc(N2CCC(N3CCOCC3)CC2)s1 | -1.62%
46 | O=C(NCCc1ccsc1)c1ccccc1Cl | -3.26%
47 | O=[N+]([O-])c1ccc(Oc2ccc(Cl)c3cccnc23)c(Cl)c1 | 0.725%
48 | CC(=O)Nc1cccc(-c2cnc3[nH]c(=O)n([C@@H](C)c4ccccc4)c3n2)c1 | 0.0611%

Row | SMILES | activation
49 | CN(CC(=O)Nc1cccc(F)c1)C(=O)C1CCCCC1 | -0.0765%
50 | CCc1ccc(-c2oc(C)c(C)[n+]2[O-])cc1 | -2.56%
51 | Cc1cnc(C(=O)N2CCc3ccc(NC(=O)Cc4ccccc4F)cc3C2)cn1 | 1.39%
52 | N#Cc1ccc(N2CCN(CCCNC(=O)Nc3ccccc3)CC2)cc1 | 5.03% (active)
53 | Cc1nnc(SCC(=O)Nc2cccc(Cl)c2)[nH]c1=O | 0.326%
54 | O=C(Nc1ccc(NC(=O)c2cccc3c(Br)cccc23)cc1)c1ccco1 | 34.7% (active)
55 | CCn1c(COc2ccccc2OC)nnc1SCC(=O)NC | 1.05%
56 | Cc1nc(SCC(=O)Nc2cccc3ccccc23)n[nH]1 | -0.295%
57 | CCN(CC)c1nc(Nc2cc(OC)c(OC)c(OC)c2)nc(Nc2nc3ccccc3n2C)n1 | -0.32%
58 | COc1ccccc1C(=O)CN1CCN(S(=O)(=O)c2ccc(Cl)cc2)CC1 | 1.49%
59 | CCCCc1ccc(NC(=O)CSc2nnc(C)s2)cc1 | 0.0157%
60 | CNC(=O)CSc1nc2c(c(=O)n(C)c(=O)n2C)n1Cc1ccc(F)cc1 | 0.114%
61 | CC1(C)CC(=O)c2cc(C(=O)Nc3cccc(F)c3)c(=O)n(-c3ccccc3)c2C1 | 0.451%
62 | COc1ccc(C(=O)N2CCC(C(N)=O)CC2)cc1OC | 1.14%
63 | CC(C)CCn1nnnc1CN1CCN(c2ccccc2F)CC1 | -0.0283%
64 | CCOc1ccc(C2C(C(=O)Nc3ccc(C)c(F)c3)c3ccccc3C(=O)N2CCN2CCOCC2)cc1 (stereo unspecified) | -1.65%
65 | CCc1ccc(NS(=O)(=O)c2ccc(Cl)cc2)cc1 | 5.43% (active)
66 | CC1CCN(c2nc3ccc(C(=O)NCCCOC(C)C)cc3s2)CC1 | -0.0522%
67 | CC(C)(C)C(=O)/C=C/c1ccccc1O | 0.824%
68 | COc1ccc(-c2c(C)nn3c(NCCN(C)C)cc(C)nc23)cc1 | 0.306%
69 | c1cnc(Nc2nc(NCc3cccnc3)c3ncn(C4CCCCC4)c3n2)nc1 | -0.529%
70 | CCN1/C(=C/c2ccc3cc(C)ccc3[n+]2CC)Sc2ccc(-c3ccccc3)cc21 | 18.5% (active)
71 | CCN(CC)c1ccc(CN2C[C@@H](NCc3ccc4ccccc4c3)C[C@H]2C(=O)NC)cc1 | 0.619%
